aSyn 5UTR inh – 5' untranslated region of α-synuclein, MLPCN primary screen | alpha-synuclein 5'UTR reporter, inhibitor activity | inhibition, % (tested at 7.5 µM) | 300,000 compounds, 0.82% hits; in the data active = inhibition above about 60%;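 also: H4 neuroglioblastoma cells stably carrying SNCA 5'UTR luciferase fusion; 0% = DMSO wells and 100% = positive control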
CSC inhib – blocks cancer stem cells | cancer stem cell-like cells viability, luminescence | inhibition, % at 7.5 µM | 300,000 compounds, 1.1% hits; in the data active = inhibition above about 75%; tested in HMLE shEcad cells
IEC-6 tox-1 – IEC-6 cytotoxicity, counter-screen for KLF5 inhibitors | AID 1825 | 290,000 compounds, 0.78% hits | inhibition, % at 5 µM | luminescence viability;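 also: 0% = plate median of test compound wells and 100% = cytotoxic reference compound wells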
KLF5 inh – suppresses KLF5 promoter-driven expression; DLD-1 KLF5 promoter-luciferase reporter, luminescence; inhibition, % at 5 µM; 290,000 compounds, 0.23% hits; AID 1700;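 active = inhibition above a per-plate limit of that plate's mean compound inhibition plus 3 SD, cut at about 60% in these data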;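 also: 0% = DMSO wells and 100% = LY294002 at 200 µM; higher means less KLF5 promoter-driven luciferase light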
SKKanGAS inh – SKKanGAS growth inhibition; S. pyogenes SKKanGAS, kanamycin growth, BacTiter-Glo, 6 h; inhibition, % at 7.5 µM; 300,000 compounds, 1.3% hits; AID 1662;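 active = mean replicate score, as percent of positive control median, at least 50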;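 also: strain carries kanamycin resistance gene driven by streptokinase promoter and grows in 40 µg/ml kanamycin; loss of luminescence reflects streptokinase promoter inhibition or plain growth inhibition; 0% = median of DMSO wells and 100% = positive control at its reference dose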
KLF5 confirm – KLF5 inhibition, confirmation assay | 610 compounds, 79% hits | DLD-1 KLF5 promoter firefly luciferase reporter, luminescence | shares compounds with KLF5 inh | inhibition, % at 4 µM;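 active = inhibition above a set limit taken from the earlier primary screen, cut at about 63% in these data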;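 also: 0% = DMSO wells and 100% = LY294002 at 200 µM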
IEC-6 tox-2 – rat IEC-6 cytotoxicity, KLF5 inhibitor counter-screen; shares compounds with KLF5 inh; IEC-6 rat intestinal cells, viability luminescence; inhibition, % at 4 µM; 610 compounds, 56% hits; AID 1905; in the data active = inhibition above about 23%;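 also: cells exposed to compounds for 48 hours before viability read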
IEC-6 cytotox cf – IEC-6 cytotoxicity, confirmation assay; shares compounds with IEC-6 tox-1; IEC-6 rat intestinal epithelial viability, luminescence; inhibition, % at 5 µM; 1,900 compounds, 63% hits; AID 1907;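 also: 0% = vehicle and 100% = reference cytotoxic drug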
* = called active by the depositor. In the library only some 3% were active in any assay of this set; here they are far more common. Rule as the data show it, unless noted: active = inhibition above about 22%; inactive = the rest.

Results for O=C(N/N=C/c1cccc(Oc2ccccc2)c1)c1ccccc1F ?
aSyn 5UTR inh: -38.9; CSC inhib: 59.6; IEC-6 tox-1: 28.5*; KLF5 inh: 64.0*; SKKanGAS inh: -2.6; KLF5 confirm: 66.1*; IEC-6 tox-2: 1.7; IEC-6 cytotox cf: 21.0

How did N#CC(C#N)=C(Nc1ccc(F)cc1)SCc1cccc(Br)c1 do in these assays?
aSyn 5UTR inh: inconclusive; CSC inhib: 118.8*; IEC-6 tox-1: 29.6*; KLF5 inh: 65.1*; SKKanGAS inh: 24.6; KLF5 confirm: 67.8*; IEC-6 tox-2: 28.3*; IEC-6 cytotox cf: 40.8*

Results for O=[N+]([O-])c1cccc(N/N=C/c2cc([N+](=O)[O-])ccc2O)c1 ?
aSyn 5UTR inh: -69.6; CSC inhib: 1.1; IEC-6 tox-1: 2.2; KLF5 inh: -25.9; SKKanGAS inh: -3.8

Results for C=C(C)COc1ccc(-c2n[nH]c(C)c2-c2ccc(OC)c(OC)c2)c(O)c1 ?
aSyn 5UTR inh: 49.3; CSC inhib: 80.9*; IEC-6 tox-1: 75.4*; KLF5 inh: 62.6*; SKKanGAS inh: 20.5; KLF5 confirm: 69.5*; IEC-6 tox-2: 27.9*; IEC-6 cytotox cf: 48.8*

What do the screens show for `Cc1cc(C(=O)Nc2ccc(F)c(Cl)c2)on1`?
aSyn 5UTR inh: -6.8; CSC inhib: -7.8; IEC-6 tox-1: -2.6; KLF5 inh: -36.0; SKKanGAS inh: -0.1

How did COc1ccccc1C(NC(C)=O)c1cc(Cl)c2cccnc2c1O (stereo not given) do in these assays?
aSyn 5UTR inh: 67.5*; CSC inhib: 100.9*; IEC-6 tox-1: 61.0*; KLF5 inh: 73.0*; SKKanGAS inh: 99.5*; KLF5 confirm: 71.0*; IEC-6 tox-2: 81.1*; IEC-6 cytotox cf: 42.8*

Results for COc1cc(-c2c(-c3cc(OC)c(OC)c(OC)c3)noc2C)ccc1F ?
aSyn 5UTR inh: 46.4; CSC inhib: 58.2; IEC-6 tox-1: 98.1*; KLF5 inh: 79.0*; SKKanGAS inh: -4.0; KLF5 confirm: 88.5*; IEC-6 tox-2: 73.8*; IEC-6 cytotox cf: 70.6*

What do the screens show for `COc1cc(NC(=O)CSc2nnnn2C2CCCC2)cc(OC)c1`?
aSyn 5UTR inh: 8.9; CSC inhib: -5.4; IEC-6 tox-1: 1.0; KLF5 inh: -14.4; SKKanGAS inh: -1.6

Results for CCN1/C(=C/c2sc(-c3ccccc3C)c[n+]2C)Sc2ccccc21 ?
aSyn 5UTR inh: 94.4*; IEC-6 tox-1: 34.5*; KLF5 inh: 63.1*; SKKanGAS inh: 5.6; KLF5 confirm: 40.5; IEC-6 tox-2: 13.8; IEC-6 cytotox cf: 38.5*

What do the screens show for `CCOc1ccccc1NC(=O)Cn1nnc(C(=O)NCc2ccco2)c1N`?
aSyn 5UTR inh: 84.6*; CSC inhib: -2.1; IEC-6 tox-1: 86.9*; KLF5 inh: 76.3*; SKKanGAS inh: 3.1; KLF5 confirm: 88.1*; IEC-6 tox-2: 63.8*; IEC-6 cytotox cf: 58.2*

What do the screens show for `CC(=O)NC(c1ccc2ccccc2c1)c1ccc2cccnc2c1O` (stereo not given)?
aSyn 5UTR inh: 56.6; CSC inhib: 102.4*; IEC-6 tox-1: 98.7*; KLF5 inh: 77.2*; SKKanGAS inh: 89.2*; KLF5 confirm: 86.9*; IEC-6 tox-2: 79.3*; IEC-6 cytotox cf: 82.2*

Results for COc1ccccc1C(=O)Nc1nnc(-c2ccco2)s1 ?
aSyn 5UTR inh: -167.9; CSC inhib: 3.2; IEC-6 tox-1: 3.4; KLF5 inh: -249.8; SKKanGAS inh: -7.2

How did Cc1cc(C)c(S(=O)(=O)Nc2ccc3c4c(cccc24)CC3)c(C)c1 do in these assays?
aSyn 5UTR inh: 106.0*; CSC inhib: 92.5*; IEC-6 tox-1: 89.3*; KLF5 inh: 70.5*; SKKanGAS inh: 41.8; KLF5 confirm: 84.2*; IEC-6 tox-2: 56.8*; IEC-6 cytotox cf: 56.1*

What do the screens show for `Cc1cccc(OCc2nnc(SCC(=O)O)n2-c2ccccc2)c1`?
aSyn 5UTR inh: 7.7; CSC inhib: 0.0; IEC-6 tox-1: -8.7; KLF5 inh: -63.0; SKKanGAS inh: 2.0

What do the screens show for `Oc1[nH]c2ccccc2c1N=Nc1nc2ccccc2s1`?
aSyn 5UTR inh: -11.6; CSC inhib: 2.9; IEC-6 tox-1: -5.9; KLF5 inh: -34.5; SKKanGAS inh: 22.3

Results for COc1ccccc1C1=NOC(COc2ccc3c(C)cc(=O)oc3c2)C1 (stereo not given) ?
aSyn 5UTR inh: 13.0; CSC inhib: 79.1*; IEC-6 tox-1: 83.3*; KLF5 inh: 70.7*; SKKanGAS inh: 5.5; KLF5 confirm: 81.3*; IEC-6 tox-2: 60.6*; IEC-6 cytotox cf: 57.2*

How did CN(C)S(=O)(=O)c1ccc(C(=O)NCc2nnc(SCC(=O)NCc3ccco3)o2)cc1 do in these assays?
aSyn 5UTR inh: -7.1; CSC inhib: 15.0; IEC-6 tox-1: 6.6; KLF5 inh: -17.1; SKKanGAS inh: 5.9

Results for CCCCC(=O)NC(c1ccc(Cl)cc1)c1ccc2cccnc2c1O (stereo not given) ?
aSyn 5UTR inh: 55.9; CSC inhib: 153.0*; IEC-6 tox-1: 57.3*; KLF5 inh: 83.9*; SKKanGAS inh: 70.0*; KLF5 confirm: 88.5*; IEC-6 tox-2: 65.6*; IEC-6 cytotox cf: 68.5*

How did COc1ccc(/C=N/NC(=O)COc2ccccc2-c2ccccc2)cc1 do in these assays?
aSyn 5UTR inh: 69.6*; CSC inhib: -12.3; IEC-6 tox-1: 78.6*; KLF5 inh: 64.7*; SKKanGAS inh: 29.9; KLF5 confirm: 77.1*; IEC-6 tox-2: 54.4*; IEC-6 cytotox cf: 55.7*

Results for CC1(C)Cc2nc3scc(NC(=O)c4ccccc4)c3cc2CO1 ?
aSyn 5UTR inh: -18.9; CSC inhib: -9.4; IEC-6 tox-1: 6.9; KLF5 inh: -37.5; SKKanGAS inh: 3.7

How did CN1CCc2c(sc(NC(=O)c3ccco3)c2C(N)=O)C1 do in these assays?
aSyn 5UTR inh: -8.5; CSC inhib: -10.3; IEC-6 tox-1: -3.3; KLF5 inh: -31.2; SKKanGAS inh: 39.9

How did Oc1c(C(Nc2nccs2)c2ccc(C(F)(F)F)cc2)ccc2cccnc12 (stereo not given) do in these assays?
aSyn 5UTR inh: 55.1; IEC-6 tox-1: 43.8*; KLF5 inh: 62.0*; SKKanGAS inh: 91.0*; KLF5 confirm: 83.7*; IEC-6 tox-2: 57.4*; IEC-6 cytotox cf: 62.0*

What do the screens show for `CCOc1ccc(C(=O)c2cc([N+](=O)[O-])ccc2N2CCOCC2)cc1`?
aSyn 5UTR inh: 79.1*; CSC inhib: 58.2; IEC-6 tox-1: 92.2*; KLF5 inh: 89.4*; SKKanGAS inh: -3.3; KLF5 confirm: 94.8*; IEC-6 tox-2: 86.1*; IEC-6 cytotox cf: 81.8*

What do the screens show for `CCCCC(=O)NC(c1ccccc1OC)c1ccc2cccnc2c1O` (stereo not given)?
aSyn 5UTR inh: 101.2*; CSC inhib: 137.7*; IEC-6 tox-1: 24.0*; KLF5 inh: 75.7*; SKKanGAS inh: -1.7; KLF5 confirm: 93.5*; IEC-6 tox-2: 48.1*; IEC-6 cytotox cf: 57.5*

Bioassay records (PubChem BioAssay)
